Screening data: PubChem, several laboratories
aDG glyco up – activators of alpha-DG glycosylation, primary screen, uHTS, Pro5-aDG cells, AlphaScreen. alpha-DG glycosylation AlphaScreen (IIH6); 0% Pro5, 100% B10-LARGE cell signal. activation, % at 10 µM. 0.22% of 360,000 active. AID 624168, 2012;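 active = activation of at least 8% versus controls, or a plate z-score of at least 8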;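 also: Pro5 are CHO cells carrying HIG-tagged alpha-DG that lacks glycosylation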
PHOSPHO1 block – PubChem AID 1565; recombinant PHOSPHO1, absorbance phosphatase assay; 1.1% of 290,000 active; inhibition, % at 13.3 µM; in the data active = inhibition above about 60%
A3A deaminase – APOBEC3A ssDNA deaminase inhibitors, primary screen, selectivity assay for APOBEC3G inhibitor project, biochemical, FAM/TAMRA oligo cleavage fluorescence; DNA dC->dU-editing enzyme APOBEC-3A (Homo sapiens), P31941; recombinant A3A, FAM/TAMRA ssDNA deamination fluorescence; inhibition, % at 20 µM; 0.41% of 330,000 active; AID 493011, 2011;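 active = at least 40% inhibition at 20 µM here, with at most 30% in a related deaminase screen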;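 also: plate controls were A3A with DMSO for no effect and wells lacking A3A enzyme for full effect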
Target sequence (P31941 whole entry, looked up): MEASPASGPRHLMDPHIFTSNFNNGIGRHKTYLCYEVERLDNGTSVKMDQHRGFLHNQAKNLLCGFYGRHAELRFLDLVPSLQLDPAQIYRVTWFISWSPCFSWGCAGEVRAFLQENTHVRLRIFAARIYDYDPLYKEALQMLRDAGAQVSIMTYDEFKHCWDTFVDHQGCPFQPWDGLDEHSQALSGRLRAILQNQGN
rCAG RNA binder – binders of r(CAG) RNA repeats, primary screen, biochemical, fluorescence. r(CAG) RNA repeat, TO-PRO-1 dye displacement fluorescence. 1.3% of 370,000 active. inhibition, % at 3 µM;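 active = inhibition above the plate cutoff, the mean of all test compounds on that plate plus 3 SD, cut at about 35% in these data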;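 also: 0% = DMSO alone and 100% = 100 µM mitoxantrone as full dye displacement; higher means more dye released from RNA so lower well fluorescence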
ALR H2O2 inh – inhibitors of human ALR sulfhydryl oxidase, primary screen, biochemical, H2O2 detection, HRP-luminol luminescence, single point | inhibition, % (concentration not given with the values) | 3.8% of 290,000 active | purified ALR, DTT oxidation | FAD-linked sulfhydryl oxidase ALR (Homo sapiens), P55789;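 active = mean replicate inhibition above about 79%, with every replicate also reaching it, limit read from the data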
Target sequence (P55789 whole entry, looked up): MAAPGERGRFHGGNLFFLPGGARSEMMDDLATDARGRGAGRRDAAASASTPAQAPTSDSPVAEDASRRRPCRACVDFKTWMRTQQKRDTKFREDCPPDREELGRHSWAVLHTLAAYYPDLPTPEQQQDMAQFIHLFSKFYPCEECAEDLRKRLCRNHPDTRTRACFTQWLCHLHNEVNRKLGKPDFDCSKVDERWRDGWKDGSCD
APOBEC3G inh – APOBEC3G DNA deaminase inhibitors, primary screen, biochemical, fluorescence, single-stranded DNA substrate, uHTS. DNA dC->dU-editing enzyme APOBEC-3G (Homo sapiens), Q9HC16. recombinant A3G, ssDNA deamination FAM/TAMRA fluorescence. inhibition, % at 20 µM. 0.28% of 330,000 active;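 active = inhibition of at least 40% at 20 µM, with no more than 30% in the related APOBEC3A deaminase screen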;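 also: plate controls were DMSO wells with A3G for no effect and wells lacking A3G enzyme for full effect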
* marks the source's active call; other numbers are inactive results; . = no result given. An excerpt weighted towards active compounds, which were near 5.4% of everything screened.

SMILES	aDG glyco up	PHOSPHO1 block	A3A deaminase	rCAG RNA binder	ALR H2O2 inh	APOBEC3G inh
CC1(OC(=O)CCc2ccccc2)C(=O)C=C2C=C(c3ccc(C#N)cc3)N(Cc3ccccc3)C=C2C1=O (centres undefined)	1.0	0.1	-2.9	16.6	.	-12.9
CN1CCCN=C1/C=C/c1cccs1	1.9	-4.3	-1.5	-1.9	-15.6	-8.5
COc1cc(/C=C2/N=C(c3ccccc3)OC2=O)c(F)cc1OCc1ccccc1	0.2	.	0.0	40.1*	-2.1	-11.8
C[C@@H]1ON(C)[C@H]2C[C@H]3c4[nH]c5c(-c6cccc(F)c6)cccc5c4CCN3C(=O)[C@@H]12	.	.	.	1.4	.	.
CN(C)c1ccc(NC(=O)c2cnsn2)cc1	-0.2	28.1	-1.8	-2.1	99.2*	-4.2
O=C(CSc1n[nH]c(-c2ccccc2)n1)c1ccc(O)c(O)c1	0.0	43.5	0.1	12.8	98.8*	-0.2
O=C(CCCSc1nc2ccccc2s1)Nc1nccs1	-0.1	26.9	-3.5	-0.2	.	-9.6
CCCCOCCCNC(=O)C[C@@H]1C[C@@]2(C(=O)OC)CC(C)(C)CC=C2N(Cc2ccco2)C1=O	-0.2	.	.	-1.7	.	.
Cc1ccc(NC(=O)c2cc(NC(=O)c3ccccc3C(=O)O)ccc2N2CCCCC2)cc1	-0.2	45.4	1.6	1.4	98.6*	-6.2
COc1ccc(Cn2c(NC(=O)c3ccccc3)nc(Cc3ccccc3)c2-c2ccccc2)c(OC)c1	.	.	.	7.6	.	.
COc1cc(Cl)c(C)cc1NC(=O)CSCC#N	-0.1	5.1	-1.9	2.3	-10.8	-2.0
COC(=O)c1c[nH]n2c(=O)c(Cl)c(C)nc12	0.0	-5.0	-5.3	1.3	0.4	-6.3
CC(C)[C@H](NS(=O)(=O)c1ccc(F)cc1F)C(=O)N1CCC[C@H]1C(=O)NCc1ccccc1	.	.	.	0.1	.	.
COc1ccc(CN2C/C(=C/c3ccc(C)cc3)N3C(=O)C[C@@H](c4ccccc4)N=C23)c(OC)c1	.	.	.	7.8	.	.
N#CCC(=O)Nc1ccc(C(=O)OCC(=O)NNC(=O)c2ccc(Cl)cc2)cc1	0.3	.	2.4	14.7	66.5	-1.7
CCOC(=O)c1sc(NC(=O)/C=C/c2cnn(CC)c2C)c(C(=O)OCC)c1C	-0.3	69.6*	2.7	3.2	-5.2	11.5
CCc1nc2c(OCc3ccc(C#N)cc3)cccn2c1N(C)C(=O)C(C)C	0.4	.	.	0.6	.	.
CCOc1ccc(/C(CCC(=O)O)=N/NC(=S)NCCc2ccccc2)cc1	0.4	12.7	0.4	35.8*	.	1.8
COCCN1Cc2cc(C(=O)OC)c3c(c2C1=O)c1cc(OC)ccc1n3S(=O)(=O)c1ccc(C)cc1	.	.	.	14.2	.	.
O=C(Cn1c(=S)[nH]c2ccccc21)c1ccccc1	0.1	22.1	-6.5	1.3	73.7	-12.1
Cc1ccc(CN2CCSc3ccc(C(=O)N4CCN(c5ncccn5)CC4)cc32)cc1	0.2	-82.9	3.1	.	5.6	1.3
Cc1cc2nc(-c3ccc(SCC(=O)N4CCN(C(=O)c5ccco5)CC4)nc3)[nH]c2cc1C	-0.6	31.3	3.1	19.0	98.7*	-5.6
N#Cc1nc(-c2ccccc2F)oc1NCCN1CCOCC1	0.0	-5.3	-2.9	0.3	96.0*	-7.1
CCC1(C)N=C(N)Nc2nc3cc(C)c(C)cc3n21 (centres undefined)	0.0	16.0	2.5	5.0	99.2*	-3.2
COC(=O)C1=C(C)N(Cc2ccc(C(F)(F)F)cc2)C(=NCC2CC2)NC1c1cccc(Cl)c1 (centres undefined)	.	.	.	8.2	.	.
O=C(O)c1cc(-c2ccc(Cl)s2)nc2ccccc12	-0.1	9.5	-1.2	15.5	92.8*	-2.6
Nc1ccc2nc(-c3ccc(-c4nc5ccc(N)cc5[nH]4)cc3)[nH]c2c1	.	27.3	11.7	12.4	98.6*	14.1
CC1=NN(c2nc(-c3ccc(C#N)cc3)cs2)C(=O)C1	.	23.6	-4.5	20.2	-5.8	-6.6
COc1ccc(/C=N/NC(=O)c2ccc(CSc3nc(C)cc(C)n3)cc2)cc1O	0.3	-38.3	-2.1	1.5	77.4*	-4.5
